Measurements: PubChem BioAssay (NCATS)
Inconclusive results are not listed. The source made the active and inactive calls. Calls follow the shape of the dose curve; as a rule, active = well fitted curve in the direction sought with a large enough effect; inconclusive = small, poorly fitted or top-dose-only effect, or another doubt; inactive = no such curve, though single readings can be large; an effect the other way counts as inactive or inconclusive.

Assays:
[1] = HPAF-II Cancer Cell Toxicity qHTS against the NCATS CANVASS Library (AID 1347346); conditions: HPAF-II viability, CellTiter-Glo ATP luminescence, 72 h; series mostly up to 12.8 µM; also: nearly all actives have a fitted effect of over 55% in size
How it was run: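 HPAF-II cells at 1000 cells/well were treated with an 11-point concentration series for 72 hours at 37 degrees C. Viability read by CellTiter-Glo luminescence.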

[2] = UWB1.289 Cancer Cell Toxicity qHTS against the NCATS CANVASS Library (AID 1347347); conditions: UWB1.289 viability, CellTiter-Glo luminescence, 72 h; series mostly up to 12.8 µM; also: nearly all actives have a fitted effect of over 60% in size
How it was run: (§1)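 Cells were seeded at 1000 per well, allowed 4 h at 37 degrees C/5% CO2, then pin-treated with an 11-point compound series. After 72 h, viability was read as CellTiter-Glo luminescence following 15min at room temperature.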

[3] = OV-SAHO Cancer Cell Toxicity qHTS against the NCATS CANVASS Library (AID 1347348); conditions: OV-SAHO viability, CellTiter-Glo luminescence, 72 h; series mostly up to 12.8 µM; also: nearly all actives have a fitted effect of over 55% in size
How it was run: as §1

[4] = Panc-1005 Cancer Cell Toxicity qHTS against the NCATS CANVASS Library (AID 1347349); conditions: Panc-1005 viability, CellTiter-Glo luminescence, 72 h; series mostly up to 12.8 µM; also: nearly all actives have a fitted effect of over 60% in size
How it was run: as §1

[5] = SW1088 Cancer Cell Toxicity qHTS against the NCATS CANVASS Library (AID 1347350); conditions: SW1088 viability, CellTiter-Glo luminescence, 72 h; series mostly up to 12.8 µM; also: nearly all actives have a fitted effect of over 75% in size
How it was run: as §1

[6] = U-118MG Cancer Cell Toxicity qHTS against the NCATS CANVASS Library (AID 1347351); conditions: U-118MG viability, CellTiter-Glo luminescence, 72 h; series mostly up to 12.8 µM
How it was run: as §1

[7] = COV-362 Cancer Cell Toxicity qHTS against the NCATS CANVASS Library (AID 1347352); conditions: COV-362 viability, CellTiter-Glo luminescence, 72 h; series mostly up to 12.8 µM
How it was run: (§2)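 Cells at 1000/well were given compound 4 h after plating in an 11-point series. Viability was read by CellTiter-Glo luminescence after 72 h at 37 degrees C.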

[8] = A2780 Cisplatin Sensitive Ovarian Cancer Cell Toxicity qHTS against the NCATS CANVASS Library (AID 1347353); conditions: A2780 ovarian cancer viability, ATPLite luminescence, 72 h; at 15.4 µM (top of the series); also: nearly all actives have a fitted effect of over 60% in size
How it was run: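 A2780 cells, 750/well, settled 4 h at 37 °C, then treated with an 11-point compound series for 72 h. Viability was read as ATPLite luminescence after 10 min at room temperature, with bortezomib as control.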

[9] = UWB1.289-WTBRCA1 Cancer Cell Toxicity qHTS against the NCATS CANVASS Library (AID 1347354); conditions: UWB1.289-WTBRCA1 viability, CellTiter-Glo luminescence, 72 h; series mostly up to 12.8 µM
How it was run: as §2

[10] = HEK-293 Cancer Cell Toxicity qHTS against the NCATS CANVASS Library (AID 1347355); conditions: HEK-293 viability, CellTiter-Glo luminescence, 72 h; at 15.4 µM (top of the series); also: nearly all actives have a fitted effect of over 65% in size
How it was run: as §2

Measured: outcome

C[C@@H]1O[C@@H](OC[C@H]2O[C@@H](Oc3c(-c4ccc(O)c(O)c4)oc4cc(O)cc(O)c4c3=O)[C@H](O)[C@@H](O)[C@@H]2O)[C@H](O)[C@H](O)[C@H]1O
inactive: [1] | [2] | [3] | [4] | [5] | [6] | [7] | [8] | [9] | [10]
